For 11 compounds, Potency results are on record in PubChem BioAssay (NCATS).

Records with an inconclusive call do not appear. The source made the active and inactive calls. Unless noted, calls come from the whole dose curve; as a rule, active = well fitted activation curve with a large enough effect; inconclusive = small, poorly fitted or top-dose-only effect; inactive = no such curve, though single readings can be large or run the other way.

Assay [1] concerns the target Parathyroid hormone/parathyroid hormone-related peptide receptor (Homo sapiens) (UniProt Q03431). Kind of assay: qHTS for PTHR1 Agonists: Optimization Screen against the NCGC LOPAC library (AID 1347079).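 Note: GloSensor cAMP luminescence in HEK-293 GP2 cells expressing human PTHR1 with IBMX.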 Particulars: HEK293 GP2 PTHR1 GloSensor cAMP luminescence, 1 h; series mostly up to 57.1 µM. In a few lines:
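Compounds were tested across a qHTS titration. PTHR1-expressing GP2 cells report cAMP rises via GloSensor luminescence after 1 hr compound exposure at 37C with IBMX present.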

Assay [2] in a line: qHTS for Inhibitors of the Functional Ribonucleoprotein Complex (vRNP) of Lassa (LASV) Arenavirus: LASV Primary Screen - GLuc reporter signal (AID 1347082; calls by dose curve; tested in HEK293 reporter line; note: nearly all actives have a fitted effect of over 60% in size). Particulars: LASV minigenome vRNP, Gaussia luciferase reporter; series mostly up to 57.5 µM.
Assay [3] in a line: qHTS for Inhibitors of the Functional Ribonucleoprotein Complex (vRNP) of Lassa (LASV) Arenavirus: Viability assay - alamar blue signal for LASV Primary Screen (AID 1347083; calls by dose curve; tested in HEK293 reporter line; note: nearly all actives have a fitted effect of over 80% in size; note: potency is the fitted concentration of half-maximal effect). Conditions: cell viability, alamar blue fluorescence (LASV minigenome counter-screen); series mostly up to 57.5 µM. In general terms: In qHTS, concentration-response curves come from the screen itself.
Assay [4] can be described thus: qHTS for Inhibitors of the Functional Ribonucleoprotein Complex (vRNP) of Lymphocytic Choriomeningitis Arenaviruses (LCMV): Viability assay - alamar blue signal for LCMV Primary Screen (AID 1347085; calls by dose curve; tested in HEK293 reporter line; note: nearly all actives have a fitted effect of over 80% in size; note: potency is the fitted concentration of half-maximal effect). Conditions: alamar blue viability counter-screen, LCMV vRNP screen cells; series mostly up to 57.5 µM.
For assay [5], the target named is Nucleoprotein (Lymphocytic choriomeningitis virus (strain Armstrong)) (UniProt P09992). Briefly: qHTS for Inhibitors of the Functional Ribonucleoprotein Complex (vRNP) of Lymphocytic Choriomeningitis Arenaviruses (LCMV): LCMV Primary Screen - GLuc reporter signal (AID 1347086; calls by dose curve; note: nearly all actives have a fitted effect of over 70% in size; note: potency is the fitted concentration of half-maximal effect). Particulars: LCMV minigenome vRNP cell assay, Gaussia luciferase reporter; series mostly up to 57.5 µM.
Nucleoprotein (Lymphocytic choriomeningitis virus (strain Armstrong)), sequence (P09992 whole entry, looked up): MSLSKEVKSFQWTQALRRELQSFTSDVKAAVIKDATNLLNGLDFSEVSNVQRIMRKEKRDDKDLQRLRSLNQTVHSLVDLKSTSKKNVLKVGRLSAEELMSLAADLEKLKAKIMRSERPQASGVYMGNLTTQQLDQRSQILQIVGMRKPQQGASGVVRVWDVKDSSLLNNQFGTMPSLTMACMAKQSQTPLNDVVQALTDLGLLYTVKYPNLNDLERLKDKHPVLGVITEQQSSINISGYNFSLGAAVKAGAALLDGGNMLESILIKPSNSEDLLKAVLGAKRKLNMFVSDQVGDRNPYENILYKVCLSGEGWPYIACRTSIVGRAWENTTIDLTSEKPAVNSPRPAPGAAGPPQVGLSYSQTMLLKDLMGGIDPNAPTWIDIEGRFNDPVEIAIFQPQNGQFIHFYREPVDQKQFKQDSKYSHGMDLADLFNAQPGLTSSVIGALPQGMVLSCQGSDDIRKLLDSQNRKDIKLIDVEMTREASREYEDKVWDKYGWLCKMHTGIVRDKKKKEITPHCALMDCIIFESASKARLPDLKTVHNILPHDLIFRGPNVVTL

Parathyroid hormone/parathyroid hormone-related peptide receptor (Homo sapiens), sequence (Q03431 whole entry, looked up): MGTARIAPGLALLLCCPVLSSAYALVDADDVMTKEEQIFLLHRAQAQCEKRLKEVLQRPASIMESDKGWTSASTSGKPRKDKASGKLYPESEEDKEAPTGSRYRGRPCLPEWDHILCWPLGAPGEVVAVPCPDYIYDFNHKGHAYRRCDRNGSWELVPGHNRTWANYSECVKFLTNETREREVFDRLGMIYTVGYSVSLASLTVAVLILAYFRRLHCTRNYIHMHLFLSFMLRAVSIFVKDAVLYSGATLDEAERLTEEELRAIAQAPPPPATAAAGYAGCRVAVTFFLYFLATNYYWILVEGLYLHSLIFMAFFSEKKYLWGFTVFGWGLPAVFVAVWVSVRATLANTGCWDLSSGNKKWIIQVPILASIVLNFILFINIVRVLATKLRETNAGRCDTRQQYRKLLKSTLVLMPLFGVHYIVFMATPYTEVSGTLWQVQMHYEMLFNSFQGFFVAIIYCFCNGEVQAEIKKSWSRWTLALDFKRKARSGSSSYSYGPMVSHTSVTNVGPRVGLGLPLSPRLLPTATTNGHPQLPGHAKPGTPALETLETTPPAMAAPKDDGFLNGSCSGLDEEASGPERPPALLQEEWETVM

On to `c1ccc2c(N3CCNCC3)cccc2c1`, for which the Potency result in assay [1], in assay [2], in assay [3], in assay [4] and in assay [5] was “inactive” throughout.

With `C[N+]1(C)CCOC(O)(c2ccc(-c3ccc(C4(O)C[N+](C)(C)CCO4)cc3)cc2)C1` (centres undefined), the Potency entry in assay [1], in assay [2], in assay [3], in assay [4] and in assay [5] was “inactive” each time.

For the compound `Cc1o[nH]c(=O)c1CC(N)C(=O)O` (centres undefined), the Potency result in assay [1], in assay [2], in assay [3], in assay [4] and in assay [5] was “inactive” each time.

In the case of `N[C@@]1(C(=O)O)CC[C@@H](C(=O)O)C1`, the Potency result in assay [1], in assay [2], in assay [3], in assay [4] and in assay [5] was “inactive” in each case.

Take `N[C@@H](Cn1ccc(=O)[nH]c1=O)C(=O)O`: the Potency entry in assay [1], in assay [2], in assay [3], in assay [4] and in assay [5] was “inactive” in each case.

For the compound `CN1CC[C@@]2(C)c3cc(OC(=O)Nc4ccccc4)ccc3N(C)[C@@H]12`, the Potency entry in assay [1], in assay [2], in assay [3], in assay [4] and in assay [5] was “inactive” throughout.

Turning to `CC(N)Cc1c[nH]c2ccc(O)cc12` (centres undefined), the Potency result in assay [1], in assay [2], in assay [3], in assay [4] and in assay [5] was “inactive” throughout.

Consider `CN1CCc2cc(O)cc3c2[C@H]1Cc1ccc(O)c(O)c1-3`, for which the Potency entry in assay [1], in assay [2], in assay [3], in assay [4] and in assay [5] was “inactive” throughout.

On to `N[C@@H](CCl)C(=O)O`, for which the Potency result in assay [1], in assay [2], in assay [3], in assay [4] and in assay [5] was “inactive” throughout.

In the case of `CN(N=O)c1ccc(O)c(O)c1`, the Potency result in assay [1], in assay [2], in assay [3], in assay [4] and in assay [5] was “inactive” throughout.

For the compound `C[C@@H]1O[C@@H](O[C@H]2C[C@@H](O)[C@]3(CO)[C@@H]4C(CC[C@]3(O)C2)[C@@]2(O)CC[C@H]([C@@H]3COC(=O)C3)[C@@]2(C)C[C@H]4O)[C@H](O)[C@H](O)[C@H]1O` (some centres undefined), the Potency entry in assay [1] is “inactive”. The figures for the Potency in assay [3], in assay [4] and in assay [5] were 3980 nM (active), 2240 nM (active) and 2000 nM (active), respectively.
